Bioassay records: PubChem BioAssay, National Center for Advancing Translational Sciences (NCATS)
Nrf2 block = blocks Nrf2 signaling; A549 ARE-Fluc reporter, luciferase luminescence, 18-24 h; Potency, µM (series often up to 46 µM), for the others: at the top dose activity change, negative = inhibition, most hits filed as inhibitors; 360,000 tested, 2.1% active; also: potency is read from the fitted curve at half-maximal effect; % is scaled to controls: 0 for no effect and ±100 for the full control effect; nearly all actives have a fitted effect of over 60% in size
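Concentration-response testing used A549 ARE_Fluc cells at 5000 cells/well. Following an 18-24 h compound incubation, viability was read by fluorescence (Ex 405/Em 525) and luciferase output by luminescence.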
A549 tox = counter-screen for Nrf2 inhibitors: cytotoxicity in A549 cells; A549 ARE-Fluc cells, CellTiter-Fluor viability, 18-24 h; Potency, µM (top dose mostly 46 µM), for the others: at the top dose activity change, negative = cytotoxicity, hits mostly inhibitors; 390,000 tested, 0.16% active; AID 504648; also: potency is read from the fitted curve at half-maximal effect; % is scaled to controls: 0 for no effect and ±100 for the full control effect
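A549 ARE_Fluc cells in 5% FBS OPTI-MEM were exposed to compounds in concentration-response for 18-24 h at 37 deg C. Viability was read by CellTiter-Fluor fluorescence (Ex 405/Em 525) after 30 min, before the luciferase read.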
LDHA inh = inhibitors of human lactate dehydrogenase A; P00338; purified LDHA, NADH/diaphorase-resazurin fluorescence; stronger effect = lower value; activity change, % (values are at about 110 or 230 µM); 480,000 tested, 0.15% active; AID 1347041; in the data active = activity change below about -30%; inconclusive = mostly about -25% to -30%;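 also: plate controls were DMSO wells for no effect and wells without enzyme for full effect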
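Remaining NADH was detected by diaphorase (0.133 mg/mL) converting 37 µM resazurin to fluorescent resorufin, read at 0 and 20 minutes. The preceding 5-minute room-temperature reaction used 2 nM LDHA, 0.2 mM sodium pyruvate and 0.06 mM NADH at pH 7.4.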
Nrf2 ARE act = activators of Nrf2 (ARE) signaling; AREc32 ARE-luciferase reporter (MCF7-derived line), luminescence, 24 h; Potency, µM (series often up to 46.1 µM), without a hit: at the highest dose activation, usual class: activators; 410,000 tested, 0.31% active; AID 624171; also: potency is read from the fitted curve at half-maximal effect; % of control where 0% means no effect; nearly all actives have a fitted effect of over 65% in size
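AREc32_Fluc, 1000 cells/well, OPTI-MEM + 5% FBS, o/n 37 deg C 5% CO2; 23 nL cpd by pin tool, 24 hr; Steady-Glo 30 min RT, luminescence.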
ERG Ets-DNA blk = inhibitors of human ERG Ets domain-DNA interaction | P11308 | fluorescence polarization, His-ERG Ets domain / labelled DNA | Potency, µM (top dose mostly 76.9 µM), without a hit: at the top dose FP activity, negative = inhibition, most hits filed as inhibitors | 370,000 tested, 0.028% active; active = well fitted inhibition curve with a large enough effect in the polarisation, with a control signal flat; inconclusive = small, poorly fitted or top-dose-only effect, or effect the other way, or a change in a side signal; inactive = no such curve, though single readings can be large or run the other way; the % refers to the polarisation;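 also: polarization taken with two DNA probes labelled with fluorescein and Texas red; potency is read from the fitted curve at half-maximal effect; % of control where 0% means no effect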
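His-tagged ERG Ets domain (1 uM in the protein solution; 300mM KCl, 50mM Tris-HCl, 1mM EDTA, 1mM DTT, pH 7.5) received compound, then a probe mix of 5 nM fluorescein-DNA and 100nM Texas-615-DNA. Fluorescence polarization was read for both dyes.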
12-LOX inh = inhibitors of human 12S-lipoxygenase ALOX12. Potency, µM (titrated, usually from 108 µM), for the others: at the top dose activity change, negative = inhibition, hits mostly inhibitors. AID 1671190. 580,000 tested, 1.1% active. purified 12hLO, xylenol orange hydroperoxide absorbance. P18054; also: potency is read from the fitted curve at half-maximal effect; % is scaled to controls: 0 for no effect and ±100 for the full control effect
Target sequence (P18054 whole entry, looked up): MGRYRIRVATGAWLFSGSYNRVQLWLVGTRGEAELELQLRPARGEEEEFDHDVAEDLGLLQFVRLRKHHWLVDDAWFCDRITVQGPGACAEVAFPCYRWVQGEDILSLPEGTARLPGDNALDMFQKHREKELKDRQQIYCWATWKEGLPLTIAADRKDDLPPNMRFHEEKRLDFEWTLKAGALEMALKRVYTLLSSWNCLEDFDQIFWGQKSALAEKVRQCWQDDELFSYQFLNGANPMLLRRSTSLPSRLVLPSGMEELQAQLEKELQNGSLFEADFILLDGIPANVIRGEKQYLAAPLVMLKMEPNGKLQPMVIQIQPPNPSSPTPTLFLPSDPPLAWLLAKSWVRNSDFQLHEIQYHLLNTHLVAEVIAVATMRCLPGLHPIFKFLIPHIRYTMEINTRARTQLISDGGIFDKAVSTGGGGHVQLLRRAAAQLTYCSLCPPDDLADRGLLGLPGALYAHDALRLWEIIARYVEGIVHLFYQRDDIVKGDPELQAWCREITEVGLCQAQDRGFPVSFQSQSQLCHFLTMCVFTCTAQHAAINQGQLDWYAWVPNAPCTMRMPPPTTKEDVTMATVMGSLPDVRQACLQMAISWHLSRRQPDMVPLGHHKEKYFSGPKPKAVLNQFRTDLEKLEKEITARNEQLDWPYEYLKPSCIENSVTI
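Purified human 12hLO at 150 nM in 25 mM Hepes, 0.01% Triton X-100, pH 7.0, preincubated 15 min at room temperature with compound. Reaction started with 40 uM arachidonic acid, 30 min at room temperature. Hydroperoxide measured by Fe-xylenol orange, 573/405 nm absorbance ratio.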
* hit, by the source's call; u = inconclusive; x = no result shown; [ ] = another dose, or the depositor's remark. Hits are enriched below; roughly 2.7% of the tested compounds scored in any of these assays. Unless noted, calls follow the shape of the dose curve; as a rule, active = well fitted curve in the direction sought with a large enough effect; inconclusive = small, poorly fitted or top-dose-only effect, or another doubt; inactive = no such curve, though single readings can be large; an effect the other way counts as inactive or inconclusive.

SMILES	Nrf2 block	A549 tox	LDHA inh	Nrf2 ARE act	ERG Ets-DNA blk	12-LOX inh
Cc1sc(NC(=O)/C=C/C(=O)O)c(C(N)=O)c1-c1ccc(C(C)(C)C)cc1	-25.5%	-7.9%	-8.0	12.6µM*	-0.8%	u
COC(=O)CCC(=O)Nc1ccc(Cl)c(Cl)c1	0.8%	-6.5%	0.3	0.2%	x	-23.3%
Cc1ccc(C(CNC(=O)c2cc(=O)c3cc(C)c(C)cc3o2)N2CCC(C)CC2)o1 (configuration not stated)	x	x	-9.7	x	x	-19.7%
COc1ccc(/C=C2\SC(=N)N(c3nccs3)C2=O)cc1OC	u	-24.2%	8.6	u	14.3%	-17.0%
O=[N+]([O-])c1ccc(N/N=C2\CC3CC=CC23)c([N+](=O)[O-])c1 (configuration not stated)	23.1µM*	u	-7.0	4.1%	-9.9%	-12.4%
CS(=O)c1nc(-c2ccc(Br)cc2)cc(-c2ccccc2)c1C#N (configuration not stated)	14.6µM*	u	-8.6	0.1%	x	-12.6%
CCOc1ccc(C(=O)Nc2ccc(N3CCN(C(C)=O)CC3)cc2)cc1[N+](=O)[O-]	u	5.9%	-8.6	3.4%	-4.8%	-13.8%
CCN1CCC2(CC1)Oc1c(OC)cccc1C1CC(c3ccc4c(c3)OCCO4)=NN12 (configuration not stated)	x	x	22.8	x	x	u
Cc1cc2ccccc2n1CCNC(=O)c1ccc(Br)o1	-6.2%	-23.4%	-8.8	3.2%	31.6µM*	u
CCN(CC(=O)Nc1ccc(NC(C)=O)cc1)C(=O)/C=C/c1ccco1	-12.3%	0.0%	-3.9	-0.3%	-2.9%	-0.7%
O=C(Cc1c[nH]c2ccccc12)NCC(=O)N1CCN(c2ccccc2)CC1	x	x	-1.0	x	x	5.3%
Cc1ccsc1C(=O)N(c1nc2ccccc2s1)c1c(C)cccc1C	18.4µM*	-7.3%	-3.3	-0.3%	-3.8%	u
Oc1ccc(-c2csc(Nc3ccc4c(c3)OCO4)n2)c(O)c1	18.1%	-8.1%	8.6	u	-1.2%	31.6µM*
COc1cc(-c2ccc(C)cc2)nc2ccc(C(=O)NCC(C)O)cc12 (configuration not stated)	x	x	-2.5	x	x	34.7%
O=C(c1cc2ccccc2[nH]1)N1CCC(C(=O)N2CCCCCC2)CC1	x	x	9.1	x	x	25.7%
Cc1ncc(C(O)c2ccc(N(C)C)cc2)n1Cc1ccccc1 (configuration not stated)	x	x	-9.0	0.8%	x	-0.3%
Cc1cc2oc(=O)cc(CSc3nnc4ccccn34)c2cc1C(C)C	x	x	12.3	x	x	-7.4%
Cc1ccc(N=c2ssnc2Cl)cc1	u	8.0%	-7.6	8.0%	-4.0%	1.58µM*
Cc1cc(-c2csc(Nc3ccc(O)cc3)n2)ccc1F	x	x	-0.3	x	x	35.5µM*
CC(C)NC(=O)C(=O)N1CCN(c2nc(-c3ccco3)c3c(c2C#N)CCCC3)CC1	x	x	8.4	x	x	u
CCOc1cc(N2CCOCC2)c(OCC)cc1NC(C)C(=O)N1CCC(C)CC1 (configuration not stated)	16.5%	14.3%	29.5	0.3%	-1.2%	35.5µM*
CCCSc1nnc(N2C(=O)C(O)=C(C(=O)c3ccco3)C2c2ccccc2F)s1 (configuration not stated)	-13.5%	8.1%	1.8	13.2%	1.8%	39.8µM*
COC(=O)C1=C(CCc2ccccc2)NC(=O)NC1c1ccc(C#N)cc1 (configuration not stated)	-7.2%	-2.2%	-3.6	1.1%	14.0%	4.8%
Cn1nc(C(=O)Nc2ccc(C(C)(C)C)cc2)c2ccccc2c1=O	x	x	1.7	x	x	-24.7%
COc1cccc(OCCn2c(C)nc3cc(C)c(C)cc32)c1	x	x	9.2	x	x	63.8%
SMILES	Nrf2 block	A549 tox	LDHA inh	Nrf2 ARE act	ERG Ets-DNA blk	12-LOX inh
O=C(OCC12CC3CC(CC(C3)C1)C2)c1ccc(NCc2cc(O)ccc2O)cc1	u	u	17.8	u	x	15.8µM*
Nc1ccc(N2CCCCC2)c(S(=O)(=O)Nc2ccccc2Cl)c1	-10.7%	0.7%	8.9	3.5%	-1.2%	u
Cc1cc2ccccc2n1CCNC(=O)c1ccc(Br)cc1	-19.8%	1.0%	2.4	1.3%	-4.2%	-21.5%
COc1cc(/C=C2\N=C(SC)SC2=O)cc(OC)c1OC	x	x	6.0	x	x	u
COc1cccc(-n2c(SCc3ccccn3)nc3c(c2=O)SCC3)c1	1.84µM*	-11.7%	-5.3	-0.4%	-11.4%	-2.1%
Cc1ccc(OCC(=O)N(Cc2nc(-c3ccccc3)no2)C(C)C)cc1C	x	1.7%	0.6	3.9%	-7.0%	-9.0%
O=C(N/N=C/c1ccncc1)c1cc2ccccc2o1	-20.3%	1.0%	-5.1	4.0%	7.7%	3.0%
CC1(C)CC(=O)C2=C(C1)Nc1[nH]n(-c3ccccc3)c(=O)c1C2c1ccc(Br)cc1 (configuration not stated)	x	x	3.1	x	x	-29.8%
Cc1cc(F)ccc1S(=O)(=O)Nc1ccc(C(=O)N2CCCCCC2)cc1	u	-1.1%	-2.4	-0.9%	10.2%	0.5%
O=C1/C(=C/c2cccc(Br)c2)SC(=S)N1CCC(=O)N(CCO)c1ccccc1	23.0%	-13.4%	-0.1	12.6µM*	33.4%	0.0%
CNc1ccc(Br)cc(C(=O)/C=C/c2ccc(Cl)cc2Cl)c1=O	u	20.6µM*	10.3	8.91µM*	-0.8%	12.6µM*
Cn1c(=S)c2[nH]c(SCc3cccnc3)nc2n(C)c1=O	-17.5%	-2.9%	-6.9	0.3%	13.3%	3.16µM*
c1coc(-c2nc3ccccc3s2)c1	u	0.2%	-7.7	11.2µM*	0.2%	u
Fc1ccc2[nH]c3c(Cl)ncnc3c2c1	4.5%	-0.6%	-10.3	14.2%	-13.7%	3.7%
O=C(NC(=S)Nc1c(Cl)cc(Cl)cc1Cl)c1ccccc1	x	x	-8.6	5.4%	x	35.5µM*
COc1cc(OC)cc(C(=O)N2CCC3(C2)NC(=O)N(Cc2ccc(Cl)cc2)C3=O)c1 (configuration not stated)	x	x	x	x	x	-23.2%
COc1cc(NC(=S)Nc2cccc(C)n2)cc(OC)c1OC	-19.5%	-1.7%	1.7	9.3%	-0.3%	-10.9%
O=c1cc(CSc2nnnn2-c2ccccc2)[nH]c2[nH]n(-c3ccccc3)c(=O)c12	x	-10.4%	4.9	-0.5%	6.1%	0.0%
CCOC(=O)N/N=C\c1ccc([N+](=O)[O-])s1	23.1µM*	u	-7.1	-0.8%	1.3%	u
O=C(CN1C(=O)NC(c2ccc(Cl)cc2)C2=C1COC2=O)Nc1ccc(C(F)(F)F)cc1 (configuration not stated)	x	x	x	x	x	8.91µM*
